Source: PubChem BioAssay
MARV entry inh: blocks Marburg virus binding to or entry into cells | AID 540276 | 300,000 tested, 1.8% active | Potency, µM (top dose mostly 37.8 µM), for inactives: top-dose activity change, negative = inhibition, actives largely listed as inhibitors | Marburg virus pseudotyped entry inhibition, cell reporter; calls by dose curve; tested in HEK293 cells; further: potency means the concentration at half of the fitted maximal effect
FMDV inh: blocks foot and mouth disease virus | 410,000 tested, 1.2% active | Potency, µM (highest dose often 57.9 µM), for inactives: top-dose activity change, negative = inhibition, most hits filed as inhibitors | FMDV antiviral cell-based qHTS; calls by dose curve; tested in HEK293T cells; further: read-out not given here; potency means the concentration at half of the fitted maximal effect; nearly all actives have a fitted effect of over 45% in size
HCMV inh: human cytomegalovirus inhibition; 410,000 tested, 4.5% active; HFF cells, HCMV-luciferase reporter, 72 h; hits give low values; activity change, negative = inhibition, % at 57.5 µM; AID 1259415; in the data active means activity change below about -60%; inconclusive means no clear call, values can overlap the other calls; inactive means above about -39%
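Human foreskin fibroblasts infected with luciferase-reporter HCMV at MOI 1 PFU/cell, compounds at two doses. Luciferase measured 72 h post infection; normalized to buffer-only basal and Salinomycin (10uM) controls.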
Lassa entry inh: Lassa virus entry inhibition; Lassa virus pseudotype entry inhibition, cell reporter; Potency, µM (highest dose often 37.9 µM), inactives show at the highest dose activity change, negative = inhibition, most hits filed as inhibitors; 300,000 tested, 1.2% active; calls by dose curve; tested in HEK293 cells; further: potency means the concentration at half of the fitted maximal effect; nearly all actives have a fitted effect of over 50% in size
* marks the source's active call; other numbers are inactive results; ? = inconclusive; . = not tested or not shown; [ ] = dose if it differs, or a comment. Sampled rows, rich in hits. Any-hit rate of the full collection: about 6.2%. On the % scale 0 is the no-effect control and ±100 the full control effect.

SMILES	MARV entry inh	FMDV inh	HCMV inh	Lassa entry inh
COC(=O)c1cccc(NC(=S)NCc2ccc(Cl)cc2)c1	-5%	-15%	-33	-10%
CCOc1ccc(-c2cc(C(=O)Nc3ccc(C)c(NS(C)(=O)=O)c3)[nH]n2)c(C)c1	.	?	-91*	.
CN(Cc1cnccn1)Cc1nc(Cc2ccccc2Cl)no1	-3%[46.1 µM]	-9%	-22	22%[46.1 µM]
COc1ccc(C(=O)Nc2nc3n(n2)C(c2ccc(Cl)cc2)C=C(c2ccccc2)N3)cc1OC (stereo not given)	?	?	-39	-19%[46.1 µM]
CN1CCN(c2nc(N3CCN(CCO)CC3)nc3ccccc23)CC1	?	0%	-18	?
COc1ccccc1-c1nnc(SCC(=O)c2ccc(F)cc2)n1-c1ccccc1	-6%[46.1 µM]	13%	-9	?
Cc1cc2c(=O)n(C)c(SCC(=O)Nc3ccccc3)nc2s1	23%[46.1 µM]	8%	-61*	.
COC(=O)c1c(NC(=O)/C=C/C(=O)O)sc(C)c1-c1ccc(C)cc1	?	0%	-26	?
OCCN1CCN(c2ncnc3ccc(Br)cc23)CC1	.	-24%	-78*	.
COC(=O)c1c(NC(=O)/C=C/C(=O)O)sc(C)c1-c1ccc(C(C)C)cc1	-16%[46.1 µM]	14µM*	?	5.6µM*
Cc1ccc2nc(-c3ccc(F)cc3)c(Cc3cccc(F)c3)n2c1	.	.	115	.
CCc1nnc(SCc2cccc(F)c2)c2cc3sc(C)cc3n12	.	-4%	?	-22%[46.1 µM]
N#CC1c2ccccc2-n2nncc2CN1Cc1cc(Cl)cc(Cl)c1 (stereo not given)	.	8.9µM*	-100*	.
CCC(CC)C(C(=O)NC1CCCCC1)N1C(=O)C(=O)c2ccccc21 (stereo not given)	.	.	3	.
CCOC(=O)CC(=O)CSc1nc2ccsc2c(=O)n1Cc1ccccc1	.	-10%	-20	-1%[46.1 µM]
CCN(CC)CCCOC(=O)C(OC(C)C)(c1ccccc1)c1ccccc1	12µM*	?	-37	16µM*
COCCCn1cnn2c(=O)c3ccccc3nc2c1=O	.	.	20	.
CCC1CN(C(=O)Nc2cc(C)ccc2OC)c2cc(Cl)ccc2O1 (stereo not given)	.	-20%	-61*	0%[46.1 µM]
Cc1nn(Cc2c(F)c(F)c(F)c(F)c2F)c(C)c1NC(=O)c1cccc(COc2ccccc2Cl)c1	?	-34%	82	?
CCOC(=O)C(C(=O)OCC)c1cc(Br)c2noc3c2c1C(=O)c1ccccc1-3	?	25µM*	-106*	11µM*
CCOc1ccc(S(=O)(=O)c2cc3cccc(OCC)c3oc2=O)cc1	1%[46.1 µM]	-10%	8	10%[46.1 µM]
CCN(c1ccccc1)S(=O)(=O)c1cccc(C(=O)NCC(c2ccco2)N2CCCCC2)c1 (stereo not given)	?	-10%	-71*	-28%
c1ccc(Cc2cnc(N3CCN(Cc4ccc5c(c4)OCCO5)CC3)nc2)cc1	.	.	19	.
CCOc1ccc2c(c1)C(c1cccs1)=NNC(c1cccnc1)=N2	-16%[46.1 µM]	-20%	-71*	-13%
Cc1ccc(Nc2ccc3cc(S(=O)(=O)N4CCC(C)CC4)ccc3n2)c(Cl)c1	.	-5%	-12	-21%[46.1 µM]
SMILES	MARV entry inh	FMDV inh	HCMV inh	Lassa entry inh
Cc1ccc(NCC(=O)N=Nc2c(O)[nH]c3ccc([N+](=O)[O-])cc23)cc1	-2%	17%	0	-20%
OCCN1CCN(c2ncnc3c2ncn3[C@H]2CN(Cc3cccnc3)C[C@@H](CO)O2)CC1	.	-14%	-19	.
Cn1nc(C(F)(F)F)c2cc(C(=O)Nc3ccc(F)cc3)sc21	-22%[46.1 µM]	6%	-18	-2%
COc1ccc(C(=O)NCC(c2ccc(N(C)C)cc2)N2CCOCC2)cc1 (stereo not given)	.	4%	-77*	3%[46.1 µM]
COC(=O)c1c(-c2ccc3ccccc3c2)csc1NC(=O)Cc1ccc(OC)c(OC)c1	?	10µM*	-83*	?
CCCCCn1c(=O)c(C(=O)NCc2ccccc2Cl)c(O)c2ccccc21	.	-28%	-74*	.
CC12CC[C@H]3[C@@H](CCC4(O)C[C@H](O)CCC34/C=N/NC(=O)c3ccccc3Cl)C1(O)CCC2C1=CC(=O)OC1 (stereo not given in full)	.	-22%	-32	.
N#CC1C(=O)N=C(SCC(=O)c2ccc(Br)cc2)N=C1c1cccs1 (stereo not given)	-3%[46.1 µM]	.	.	.
COc1ccc(-c2c(C#Cc3ccsc3)c3cc(-c4ccc5c(c4)OCO5)ccc3n2C)cc1	.	-3%	-71*	.
CN(C)CCN(CC1CCCN(Cc2ccccc2F)C1)C(=O)c1ccc(Cl)cc1 (stereo not given)	8.9µM*	16%	-4	?
O=C(c1ccc(Oc2ccc([N+](=O)[O-])cc2Cl)cc1)N1CCCC1	-14%[46.1 µM]	-14%	?	-17%
Fc1ccc(C(NCCc2ccc(Cl)cc2)c2nnc(-c3ccccc3)o2)c(Cl)c1 (stereo not given)	-24%[46.1 µM]	14%	10	10%[46.1 µM]
Cc1ccnc(NC(=O)CCC(=O)c2cccs2)c1	?	14µM*	-39	?
COc1ccc(N(Cc2ccccc2)C(=O)c2ccccc2[N+](=O)[O-])cc1	?	-21%	-33	?
CCCCn1c(NS(=O)(=O)c2ccccc2)c(C(=O)OCC)c2nc3ccccc3nc21	4.6µM*	0%	?	?
CCn1c(SCC(=O)Nc2sc3c(c2C#N)CCCC3)nnc1-c1ccncc1	12%[46.1 µM]	-8%	58	-16%
COc1ccc2nc(C(F)(F)Cl)c(C#N)c(N)c2c1	.	21%	-88*	.
Cc1ccc2c(Cl)cc(Cl)c(OCC(=O)Nc3cc(S(=O)(=O)N(C)C)ccc3C)c2n1	4µM*	?	-28	?
Cc1ccccc1NS(=O)(=O)c1ccc(C(=O)NCC(c2ccccc2)N(C)C)cc1 (stereo not given)	11µM*	-15%	-14	-1%
Cc1ccc(C)c(CNC(=O)c2ccc3c(c2)nc2n3CCOC2)c1	.	-6%	10	?
O=C(NCCc1ccccc1Cl)c1ccc2c(c1)nc1n2CCCCC1	.	25µM*	-81*	?
C#Cc1ccccc1C[C@]1(C(=O)OC)C=C[C@H](C)[C@@H](c2ccccc2Br)N1C(=O)C(F)(F)F	7%[14.2 µM]	.	.	.
COc1ccc(Cn2c(-c3ccc(Br)cc3)c[n+]3ccccc23)cc1	.	4%	-97*	.
Cc1ccc(S(=O)(=O)N2CCOCC2)cc1NC(=O)COC(=O)CNC(=O)c1ccc(Cl)cc1Cl	24%	-12%	-68*	9%
Cc1cc(C)cc(NC(=O)CSc2nnc(-c3cc4occc4n3C)n2-c2ccccc2C)c1	.	-7%	11	-9%[46.1 µM]
SMILES	MARV entry inh	FMDV inh	HCMV inh	Lassa entry inh
CC(NC(=O)/C(C#N)=C/c1cn[nH]c1-c1ccccc1)c1ccccc1 (stereo not given)	?	-16%	-36	11µM*
Cc1ccccc1-n1c(/C=C/c2ccccn2)nc2ccccc2c1=O	.	0%	-102*	.
COc1ccccc1-c1nn(CCC(=O)Nc2cccc(C(C)=O)c2)c2nc(C)cc(C)c12	-15%[46.1 µM]	?	-15	-28%[46.1 µM]
C=CCOC(=O)C1=C(C)Nc2ncnn2C1c1cc(Br)ccc1F (stereo not given)	?	13µM*	-28	-26%
CCCCNc1ccc2c(c1)OC[C@@H](CC(C)C)NS2(=O)=O	.	.	5	.
Nc1ccccc1C(=O)NC(=O)Nc1ccc(Oc2ncc(Br)cn2)c(Cl)c1	-20%	-18%	-87*	?
Cc1ccc(C)c(N2CCN(CCCNC(=O)c3cnn(-c4ccccc4Cl)c3C3CCN(C(=O)OC(C)(C)C)CC3)CC2)c1	.	?	-105*	?
CCOC(=O)c1cnc(-n2nc(C)cc2C)nc1NC	-7%	46%	-8	10%
CC(C)(C)c1csc(NNC(=O)c2ccc(Br)cc2)n1	?	-4%	-97*	?
Clc1ccc(Nc2nc(-c3ccncc3)cs2)cc1	7.9µM*	12%	7	15%
O=C(c1ccc(Oc2ccc([N+](=O)[O-])cc2)cc1)N1CCCCCC1	5.6µM*	-22%	-25	?
